Source: PubChem BioAssay (NCI)
Several values for one entry are separate records, joined by “and”; a condition that tells them apart may be missing. Identical values can stand only once. Compounds without any hit were thinned out: in the full panel of roughly 83,000, 20% have a hit.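 Single-concentration screen, 48 h exposure, 96-well plates. Endpoint: percent growth. Below 10 = active.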 Activity calls are given as the source filed them.

Test system: HL-60(TB) leukemia
Assay: NCI-60 one-dose screen, 48 h (100 = growth as untreated, 0 = no growth, -100 = all killed)
Settings: 10 µM unless noted

Row | SMILES | growth
1 | C#CCOc1cc(N(CC)CC)ccc1C(C(=O)NC(C)(C)C)N(C(=O)C1CCc2cc(F)ccc2O1)c1ccccc1Br (stereo not given) | 21.7% (inactive)
2 | Cc1ccc(C(=O)C(c2c[nH]c3ccccc23)c2c[nH]c3ccccc23)cc1 | 17.2% (inactive)
3 | C#CCOc1cc(N(CC)CC)ccc1C(C(=O)NC(C)(C)C)N(C(=O)C1CCc2cc(F)ccc2O1)c1ccc(F)cc1 (stereo not given) | 3.9% (active)
4 | CCC1(OC(=O)c2ccccc2SSCCOC(=O)CCCCC2SCC3NC(=O)NC32)C(=O)OCc2c1cc1n(c2=O)Cc2cc3ccccc3nc2-1 (stereo not given) | 76.7% (inactive)
5 | N#Cc1c(-c2ccc(Cl)cc2)nc2n[nH]c(-c3ccc(Cl)cc3)c2c1-c1cccs1 | 23.7% (inactive)
6 | O=C(c1ccc(O)cc1)C1[C@H](c2ccccc2Br)[C@@H](c2ccccc2)NC12C(=O)Nc1ccccc12 (stereo not given in full) | 19.8% (inactive)
7 | Cc1nc(Nc2ccccn2)sc1C1=NNC(c2ccccc2F)C1 (stereo not given) | 4.96% (active)
8 | CCOc1ccccc1[C@H]1C(C(=O)c2ccc(Cl)cc2)C2(N[C@@H]1c1ccccc1)C(=O)Nc1ccc(Cl)cc12 (stereo not given in full) | 18.2% (inactive)
9 | Cc1cccc2cc(-c3cc(-c4ccccc4)nc(=O)[nH]3)c(Cl)nc12 | 55.3% (inactive)
10 | O=C(Nc1ccc(F)cc1)Nc1nc2ccc([N+](=O)[O-])cc2s1 | -11.5% (active)
11 | CC(C)CCNC(=O)N/C(N)=N/c1nc2ccccc2s1 | 55.6% (inactive)
12 | O=C(CSc1nnc(-c2c[nH]c3ccccc23)n1-c1ccccc1)Nc1ccc(C(=O)/C=C/c2cccc([N+](=O)[O-])c2)cc1 | 86.8% (inactive)
13 | Nc1nc(-c2ccccc2)cs1 | 18.9% (inactive)
14 | Nc1nnc(CS(=O)(=O)c2ccccc2)s1 | 105% (inactive)
15 | N#Cc1c(-c2cccnc2)cc(-c2ccc3ccccc3c2)[nH]c1=O | 72.6% (inactive)
16 | CC(/C=C1\SC(=S)N(CCCC(=O)NC(CC(C)C)C(=O)O)C1=O)=C\c1ccccc1 (stereo not given) | 63.4% (inactive)
17 | COc1ccc(CN2[C@H](C(=O)NCc3ccc(C(=O)NO)cc3)Cc3c([nH]c4ccccc34)[C@H]2C2CC2)cc1 | 11% (inactive)
18 | Cc1cc2nc3c4ccccc4n(CCCN(C)C)c3nc2cc1C | -40.5% (active)
19 | C/C(=N/O)c1ccc(NC(=O)CSc2nnc(-c3ccc4nc(-c5ccc(Cl)cc5)[nH]c4c3)o2)cc1 | 81.8% (inactive)
20 | Cc1nc(N)ncc1-c1ccc2ncnc(N3CCc4cc(F)c(Cl)cc43)c2c1 | 46.6% (inactive)

Row | SMILES | growth
21 | CCN(CC)CCOc1ccc(Nc2ncc3cc(-c4ccc(O)c(C#N)c4)c(=O)n(C)c3n2)cc1 | 87.6% (inactive)
22 | Cc1ccc(S(=O)(=O)Nc2ccc(-c3ccc4c(c3)NC(=O)/C4=C\c3ccc[nH]3)cc2)cc1 | 39.3% (inactive)
23 | CCCN(CCC)S(=O)(=O)c1ccc(C(=O)O)cc1.CCCN(CCC)S(=O)(=O)c1ccc(C(=O)O)cc1.[Cl][Pt+2][Cl].[NH2-].[NH2-] | -2.97% (active)
24 | O/N=C(\CSc1nnc(-c2c[nH]c3ccccc23)n1-c1ccccc1)c1ccc(Cl)cc1 | -25.9% (active)
25 | CO[C@@H]1CSS[C@H]1Cn1nc(-c2ccc(Oc3ccccc3)cc2)c2c(N)ncnc21 | 25.8% (inactive)
26 | O=C(CSc1nnc(-c2c[nH]c3ccccc23)n1-c1ccccc1)Nc1ccc(C(=O)/C=C/c2ccc(Cl)cc2)cc1 | 66.8% (inactive)
27 | COc1ccc(-c2ccc(SCC(=O)Nc3ccc(S(N)(=O)=O)cc3Br)nn2)cc1 | 94.9% (inactive)
28 | N#Cc1ccc(C(=O)NNC(=O)CSc2nc3sc4c(c3c(=O)n2-c2ccc(Cl)cc2)CCCC4)cc1 | 67.2% (inactive)
29 | CC1=C(C(=O)OC(C)C)C(c2ccc(O)cc2)NC(=O)N1 (stereo not given) | 90.2% (inactive)
30 | COc1ccc(-n2c(NC(=O)N3CCN(C)CC3)c(C#N)c3ccccc32)cc1 | 74.2% (inactive)
31 | CN1C(=O)/C(=C/c2nccs2)SC1=S | 89% (inactive)
32 | COc1ccc(-c2cc(C(=O)OCc3ccc(Br)cc3)nn2-c2ccc(S(C)(=O)=O)cc2)cc1OC | 83.6% (inactive)
33 | C[C@@H](Nc1c(C#N)cnc2ccc(-c3cnc4[nH]ncc4c3)cc12)c1ccccc1 | 35.2% (inactive)
34 | S=c1c2ccccc2nc2n1CCc1c-2[nH]c2ccccc12 | 98% (inactive)
35 | CCCn1c(O)c(N=Nc2nc(-c3cc4ccccc4oc3=O)cs2)c2cc(Br)ccc21 | 99.3% (inactive)
36 | CS(=O)(=O)Nc1cccc(-n2c(COc3ccc(OC(F)(F)F)cc3)nc3ccccc32)c1 | 111% (inactive) and 95.1% (inactive)
37 | Cc1ccc(CNC(=O)Cc2ccc3c(c2)CN(C2CCC(=O)NC2=O)C3=O)cc1 (stereo not given) | -23.1% (active)
38 | Brc1ccc(N/N=C/c2c[nH]c3ccccc23)nc1 | 13.2% (inactive)
39 | CCOC(=O)c1ccc(Nc2nc(NN)nc(-c3ccc(F)cc3)c2C#N)cc1 | 88% (inactive)
40 | COc1ccc2oc(=O)c(C3(C)NC(=O)c4c(/C=C/C(=O)OC(C)(C)C)cccc4N3)cc2c1 (stereo not given) | -5.42% (active)
